Screens as filed in PubChem.
A selection: hits, their analogues and other compounds. The true share with any hit is near 2.9%.
PAFAH1B3 FP inh: blocks human PAF acetylhydrolase 1B catalytic subunit 3; actives 0.28% (n = 340,000); Q15102; recombinant PAFAH1B3, FP-rhodamine probe, fluorescence polarization; inhibition, % at 3.39 µM;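 active = inhibition above the screen-wide average of all tested compounds plus 3 SD, cut at about 25% in these data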
Target sequence (Q15102 whole entry, looked up): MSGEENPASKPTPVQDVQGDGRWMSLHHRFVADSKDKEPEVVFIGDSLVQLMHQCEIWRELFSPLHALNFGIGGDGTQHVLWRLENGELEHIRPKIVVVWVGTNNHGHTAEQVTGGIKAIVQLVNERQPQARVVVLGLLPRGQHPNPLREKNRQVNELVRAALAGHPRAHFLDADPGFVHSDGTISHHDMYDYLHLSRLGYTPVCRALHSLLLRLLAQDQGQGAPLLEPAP
PAFAH2 FP inh: PAFAH2 (human) inhibition; Q99487; recombinant PAFAH2, FP-rhodamine activity probe, fluorescence polarization; inhibition, % at 3.39 µM; actives 0.99% (n = 340,000); AID 492956;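 active = inhibition above the mean over all tested compounds plus 3 SD, cut at about 30% in these data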;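 also: inhibitors block probe labeling of enzyme so polarization drops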
EBNA-1 inhibitor: blocks EBNA-1 binding to DNA | EBNA-1 DNA binding, fluorescence polarization | inhibition, % at 14.8 µM | actives 0.34% (n = 300,000); in the data active = inhibition above about 28%
ZTA counter: counter-screen for EBNA-1 inhibitors: inhibitors of Epstein-Barr virus ZTA | AID 2234 | ZTA-DNA binding, fluorescence polarization | P03206 | actives 0.15% (n = 320,000) | inhibition, % at 11 µM; in the data active = inhibition above about 33%
Target sequence (P03206 whole entry, looked up): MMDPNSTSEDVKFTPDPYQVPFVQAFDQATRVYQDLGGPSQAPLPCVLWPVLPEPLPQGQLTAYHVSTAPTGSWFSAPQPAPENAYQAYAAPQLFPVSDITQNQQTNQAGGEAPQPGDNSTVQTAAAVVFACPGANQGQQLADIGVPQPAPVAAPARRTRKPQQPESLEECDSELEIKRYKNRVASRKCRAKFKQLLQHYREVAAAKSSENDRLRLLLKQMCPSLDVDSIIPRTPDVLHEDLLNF
PAFAH1B2 inh: blocks human PAF acetylhydrolase 1b catalytic subunit 2; P68402; recombinant PAFAH1B2, FP-rhodamine activity probe, fluorescence polarization; inhibition, % at 3.39 µM; actives 1.2% (n = 340,000);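 active = inhibition above the mean of all tested compounds plus 3 SD, cut at about 24% in these data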
Target sequence (P68402 whole entry, looked up): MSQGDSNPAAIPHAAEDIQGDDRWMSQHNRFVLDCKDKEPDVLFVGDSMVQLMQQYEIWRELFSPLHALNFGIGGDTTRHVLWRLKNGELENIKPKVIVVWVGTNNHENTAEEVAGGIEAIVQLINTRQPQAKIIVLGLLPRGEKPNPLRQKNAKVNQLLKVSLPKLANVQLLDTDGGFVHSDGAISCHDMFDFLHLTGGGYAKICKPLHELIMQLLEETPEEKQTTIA
rCAG binder: binds r(CAG) RNA repeats. inhibition, % at 3 µM. actives 1.3% (n = 370,000). r(CAG) RNA repeat, TO-PRO-1 dye displacement fluorescence;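 active = inhibition above the plate cutoff, the mean of all test compounds on that plate plus 3 SD, cut at about 35% in these data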;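 also: higher means more dye released from RNA so lower well fluorescence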
EBNA-1 inh conf: EBNA-1 (EBV) inhibition, confirmation. AID 2292. inhibition, % at 14.8 µM. Recombinant EBNA-1 DBD, Cy5-DNA fluorescence polarization. actives 35% (n = 830). shares compounds with EBNA-1 inhibitor;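 active = mean inhibition across replicates above a set limit taken from the earlier primary screen, cut at about 28% in these data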
ZTA DNA inh trip: blocks Epstein-Barr virus ZTA in triplicate, EBNA-1 counter-screen; shares compounds with EBNA-1 inhibitor; Zta-ZRE DNA binding, Cy5 fluorescence polarization; inhibition, % at 11.1 µM; 830 tested, under 10 active; AID 2328;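 active = mean inhibition over triplicates above a set limit taken from the primary EBNA-1 screen, cut at about 37% in these data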;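 also: purified full length Zta protein with Cy5 labeled ZRE DNA probe; inhibitors lower polarization by freeing the labeled DNA probe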
Numbers stand for hits.

What do the screens show for `CCCCCCCCN1C(=O)[C@@H](CC(=O)NCC23CC4CC(CC(C4)C2)C3)C[C@@]2(C(=O)OC)C1=C[C@H](COCc1ccccc1)O[C@@H]2C`?
rCAG binder: inactive

Results for O=C(Cn1cnc2ccccc2c1=O)Nc1nc2ccccc2s1 ?
PAFAH1B3 FP inh: inactive; PAFAH2 FP inh: inactive; EBNA-1 inhibitor: 45.2; ZTA counter: inactive; PAFAH1B2 inh: inactive; rCAG binder: inactive; EBNA-1 inh conf: 54.8; ZTA DNA inh trip: inactive

How did CCc1ccc(NC(=O)CCC(=O)Nc2nnc(C(C)C)s2)cc1 do in these assays?
PAFAH1B3 FP inh: inactive; PAFAH2 FP inh: inactive; EBNA-1 inhibitor: 40; ZTA counter: inactive; PAFAH1B2 inh: inactive; rCAG binder: inactive; EBNA-1 inh conf: inactive; ZTA DNA inh trip: inactive

Results for O=C1CCC(C(=O)N2CCCC(N3CCN(c4cccc(C(F)(F)F)c4)CC3)C2)=NN1 (stereo unspecified) ?
PAFAH1B3 FP inh: inactive; PAFAH2 FP inh: inactive; EBNA-1 inhibitor: inactive; ZTA counter: inactive; PAFAH1B2 inh: inactive; rCAG binder: inactive

Results for C/C(=N/NC(=O)c1ccncc1)c1ccc(NC(=O)c2ccc(Cl)cc2Cl)cc1 ?
PAFAH1B3 FP inh: inactive; PAFAH2 FP inh: inactive; EBNA-1 inhibitor: 37; ZTA counter: inactive; PAFAH1B2 inh: inactive; rCAG binder: inactive; EBNA-1 inh conf: 31; ZTA DNA inh trip: inactive

How did COC(=O)c1ccc(OC(=O)N2CCOCC2)cc1 do in these assays?
PAFAH1B3 FP inh: inactive; PAFAH2 FP inh: inactive; EBNA-1 inhibitor: inactive; ZTA counter: inactive; PAFAH1B2 inh: inactive; rCAG binder: inactive

How did CC(C)CC(=O)N1CCc2cc(S(=O)(=O)N(C)Cc3ccco3)ccc21 do in these assays?
rCAG binder: inactive

Results for CCOc1ccc2nc3ccc4[nH]onc4c3c2c1 ?
PAFAH1B3 FP inh: inactive; PAFAH2 FP inh: inactive; EBNA-1 inhibitor: 31; ZTA counter: inactive; PAFAH1B2 inh: inactive; rCAG binder: inactive; EBNA-1 inh conf: inactive; ZTA DNA inh trip: inactive

How did COc1cc(C(=O)NC2CC(C)(C)Cc3c2cnn3-c2ccccc2)cc(OC)c1OC (stereo unspecified) do in these assays?
PAFAH1B3 FP inh: inactive; PAFAH2 FP inh: inactive; EBNA-1 inhibitor: 32; ZTA counter: inactive; PAFAH1B2 inh: inactive; rCAG binder: inactive; EBNA-1 inh conf: 34; ZTA DNA inh trip: inactive

Results for Cn1c(C(=O)O)c(CC(=O)Nc2ccccc2F)c2ccccc21 ?
PAFAH1B3 FP inh: inactive; PAFAH2 FP inh: inactive; EBNA-1 inhibitor: inactive; ZTA counter: inactive; PAFAH1B2 inh: inactive; rCAG binder: inactive

What do the screens show for `Cc1noc(NS(=O)(=O)c2ccc(N/C=C\C(=O)c3ccccc3)cc2)c1C`?
PAFAH1B3 FP inh: inactive; PAFAH2 FP inh: inactive; EBNA-1 inhibitor: inactive; ZTA counter: inactive; PAFAH1B2 inh: inactive; rCAG binder: inactive

How did Cc1ccc(S(=O)(=O)N2CCCC2C(=O)N2CCN(c3ccccc3)CC2)cc1 (stereo unspecified) do in these assays?
rCAG binder: inactive

Results for O=C(O)c1ccc(NC(=S)NC(=O)C(c2ccccc2)c2ccccc2)cc1 ?
PAFAH1B3 FP inh: inactive; PAFAH2 FP inh: inactive; EBNA-1 inhibitor: inactive; ZTA counter: inactive; PAFAH1B2 inh: inactive; rCAG binder: inactive

How did O=C(CCn1c(=S)oc2ccccc21)Nc1ccc(F)cc1 do in these assays?
PAFAH1B3 FP inh: inactive; PAFAH2 FP inh: inactive; EBNA-1 inhibitor: 47.6; ZTA counter: inactive; PAFAH1B2 inh: inactive; rCAG binder: inactive; EBNA-1 inh conf: inactive; ZTA DNA inh trip: inactive

Results for Cc1ccc(C)c(NC(=O)COC(=O)CC2c3ccccc3CCN2S(=O)(=O)c2ccc(F)cc2)c1 (stereo unspecified) ?
PAFAH1B3 FP inh: inactive; PAFAH2 FP inh: inactive; EBNA-1 inhibitor: inactive; ZTA counter: inactive; PAFAH1B2 inh: inactive

Results for Cc1cc(NC(=O)COC(=O)c2ccccc2O)no1 ?
PAFAH1B3 FP inh: inactive; PAFAH2 FP inh: inactive; PAFAH1B2 inh: inactive; rCAG binder: inactive

How did COCCn1c(=NC(=O)c2ccc(S(=O)(=O)N3CCOCC3)cc2)sc2cc(S(N)(=O)=O)ccc21 do in these assays?
PAFAH1B3 FP inh: inactive; PAFAH2 FP inh: inactive; EBNA-1 inhibitor: inactive; ZTA counter: inactive; PAFAH1B2 inh: inactive; rCAG binder: inactive

What do the screens show for `O=C(c1cccc(S(=O)(=O)N2CCN(c3ccc(F)cc3)CC2)c1)N1CCCC(C(F)(F)F)C1` (stereo unspecified)?
PAFAH1B3 FP inh: inactive; PAFAH2 FP inh: inactive; EBNA-1 inhibitor: inactive; ZTA counter: inactive; PAFAH1B2 inh: inactive; rCAG binder: inactive

What do the screens show for `CCOc1ccc(N(CC(=O)N/N=C(\C)c2cccc(NC(C)=O)c2)S(=O)(=O)c2ccccc2)cc1`?
PAFAH1B3 FP inh: inactive; PAFAH2 FP inh: inactive; EBNA-1 inhibitor: 53; ZTA counter: inactive; PAFAH1B2 inh: inactive; rCAG binder: inactive; EBNA-1 inh conf: inactive; ZTA DNA inh trip: inactive

How did CC(C)n1cc(/C=N\NC(=O)c2cc3c(ccc4ccccc43)o2)c2ccccc21 do in these assays?
PAFAH1B3 FP inh: inactive; PAFAH2 FP inh: inactive; PAFAH1B2 inh: inactive; rCAG binder: inactive

What do the screens show for `O=C(Nc1cccc(C(F)(F)F)c1)c1ccc2nc(-c3ccco3)c(-c3ccco3)nc2c1`?
PAFAH1B3 FP inh: 29; PAFAH2 FP inh: 31; EBNA-1 inhibitor: 68; ZTA counter: inactive; PAFAH1B2 inh: inactive; rCAG binder: inactive; EBNA-1 inh conf: inactive; ZTA DNA inh trip: inactive

What do the screens show for `Cc1cc2cc(CNC(=O)c3ccc(S(=O)(=O)N4CCCC4)cc3)ccc2n1C`?
PAFAH1B3 FP inh: inactive; PAFAH2 FP inh: inactive; EBNA-1 inhibitor: 33; ZTA counter: inactive; PAFAH1B2 inh: inactive; rCAG binder: inactive; EBNA-1 inh conf: inactive; ZTA DNA inh trip: inactive

How did Cc1cccc(C(=O)N/N=C/c2ccc(OC3CSC3)cc2)c1 do in these assays?
PAFAH1B3 FP inh: inactive; PAFAH2 FP inh: inactive; EBNA-1 inhibitor: 35; ZTA counter: inactive; PAFAH1B2 inh: inactive; rCAG binder: inactive; EBNA-1 inh conf: inactive; ZTA DNA inh trip: inactive

How did CC(=O)Nc1ccc(S(=O)(=O)Nc2c(NC3CCCCC3)c3ccccc3oc2=O)cc1 do in these assays?
PAFAH1B3 FP inh: inactive; PAFAH2 FP inh: inactive; EBNA-1 inhibitor: 32.3; ZTA counter: inactive; PAFAH1B2 inh: inactive; rCAG binder: inactive; EBNA-1 inh conf: inactive; ZTA DNA inh trip: inactive

Results for CC1CC(C)CN(CCCNS(=O)(=O)c2cc3c(cc2Br)CCN3C(=O)C2CC2)C1 (stereo unspecified) ?
rCAG binder: inactive

Results for O=c1oc2c(O)c(O)cc3c(=O)oc4c(O)c(O)cc1c4c23 ?
PAFAH1B3 FP inh: 68; PAFAH2 FP inh: 85; EBNA-1 inhibitor: 39; ZTA counter: inactive; PAFAH1B2 inh: 88; EBNA-1 inh conf: 47; ZTA DNA inh trip: 37
